From PubChem BioAssay
Only some compounds are listed: those with a hit (about 2.9% of all), similar ones and a draw of the others.
KKLEB cytotox = reduces viability of KKLEB cystic fibrosis airway cells; KKLEB CF airway cells viability, ATPlite luminescence, overnight; stronger effect = lower value; cells stimulated with P. aeruginosa culture filtrate; activity change (cytotoxicity), % at 5 µM; 360,000 tested, 0.36% active; AID 602141;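 active means corrected activity change at or below -50% at 5 µM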
CF NFkB inh = cystic fibrosis NF-kB activation inhibition; 360,000 tested, 0.86% active; inhibition, % at 5 µM; KKLEB NF-kB-GFP reporter, PAF-induced, GFP fluorescence overnight; AID 588850;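 active means at least 50% inhibition at 5 µM, scaled per plate between neutral and stimulator controls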;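 further: PAF is a Pseudomonas aeruginosa culture filtrate used as stimulus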
EBV LMP1 NFkB = inhibitors of Epstein-Barr LMP1-induced NF-kappaB reporter; LMP1-induced NF-kappaB luciferase reporter cells, luminescence; inhibition, % at 12.5 µM; 350,000 tested, 0.69% active; in the data active means inhibition above about 41%
HIF-2a block = inhibitors of HIF-2a; 786-0 RCC cells HIF-2a reporter, luciferase luminescence, overnight; inhibition, % at 18.8 µM; 360,000 tested, 0.72% active; AID 624352;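 active means inhibition of the luminescence signal of 40% or more relative to plate controls, in a single-dose primary screen at 18.75 µM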
Peg3 prom inh-1 = reduces Peg3 promoter-driven luciferase expression in HeLa; 360,000 tested, 1.7% active; HeLa PEG-Prom luciferase reporter, luminescence, overnight; inhibition, % at 20 µM;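 active means inhibition of at least 50% at 20 µM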
Shn3 inh set2 = inhibitors of Schnurri-3 3'UTR reporter in osteoblasts; Clone20 osteoblast Shn3 3'UTR firefly luciferase, 24 h; inhibition, % at 12.5 µM; 360,000 tested, 0.52% active;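 active means mean inhibition of at least 75% with every replicate also reaching 75%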
Peg3 prom inh-2 = Peg3 promoter inhibition confirmation; HeLa PEG-Prom luciferase reporter, luminescence, overnight; inhibition, % at 20 µM; shares compounds with Peg3 prom inh-1; 1,300 tested, 84% active; AID 602417;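 active means at 20 µM dose, 40% or more inhibition averaged across four replicates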
CF NFkB conf = confirmation of cystic fibrosis induced NF-kB inhibitors | shares compounds with CF NFkB inh | 1,300 tested, 64% active | KKLEB CF airway cells, PAF-induced NF-kB-GFP fluorescence, overnight | AID 602472 | inhibition, % at 5 µM; in the data active means inhibition above about 40%;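 further: stimulus PAF is a Pseudomonas aeruginosa filtrate and not platelet activating factor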
Mdm2 MdmX conf = Mdm2/MdmX (human) interaction inhibition, confirmed | shares compounds with HIF-2a block | SaOS-2 split-luciferase Mdm2/MdmX complementation, luminescence | inhibition, % at 8 µM | 740 tested, 99% active | AID 504601;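 active means mean inhibition of the luminescence signal across two replicates at or above 26 percent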
HIF-2a conf = HIF-2a inhibition, single concentration confirmation | shares compounds with HIF-2a block | 1,800 tested, 56% active | inhibition, % at 18.8 µM | 786-0 RCC cells, HIF-2a luciferase reporter luminescence, overnight;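 active means mean inhibition across four replicates of at least 40 percent at the single tested concentration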
HIF-1a counter = HIF-1a inhibition counter-screen for HIF-2a hits; shares compounds with HIF-2a block; MiaPaCa-2 HIF-1a luciferase reporter, desferoxamine, overnight; inhibition, % at 18.8 µM; 1,800 tested, 72% active; AID 651589;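 active means mean inhibition of the reporter signal across four replicates at the single tested dose of 50% or more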
Hits are given with their value; 0 = inactive; - = no result given.

SMILES | KKLEB cytotox | CF NFkB inh | EBV LMP1 NFkB | HIF-2a block | Peg3 prom inh-1 | Shn3 inh set2 | Peg3 prom inh-2 | HIF-2a conf | HIF-1a counter | others
COc1ccc(C(c2nnnn2-c2ccc3c(c2)OCCO3)N2CCC(n3c(=O)[nH]c4ccccc43)CC2)cc1 (stereo not drawn) | 0 | 61 | - | 0 | 63 | 0 | - | - | - | CF NFkB conf=0
C[C@@H]1O[C@@H](O[C@@H]2C=C3CCC4C(CC[C@]5(C)[C@@H](c6ccc(=O)oc6)CC[C@]45O)[C@@]3(C)CC2)[C@H](O)[C@H](O)[C@H]1O (stereo partly drawn) | -62 | 88 | 88 | 90 | 95 | 0 | 97 | 43 | 105 | Mdm2 MdmX conf=87
COc1ccc(-n2nnnc2C(CCc2ccccc2)N2CCC(n3c(=O)[nH]c4ccccc43)CC2)cc1 (stereo not drawn) | 0 | 75 | - | 0 | 99 | 0 | - | - | - | CF NFkB conf=88
O=P(c1ccccc1)(c1nc2ccccc2s1)N1CCOCC1 (stereo not drawn) | 0 | 0 | 0 | 0 | 0 | 0 | - | - | -
Cc1ccccc1CN1Cc2cnnn2-c2ccccc2C1C#N (stereo not drawn) | 0 | 0 | 0 | 92 | 95 | 0 | 98 | 97 | 107
C#CCCC[C@@H]1OC(=O)CNC(=O)C([C@@H](C)CC)NC(=O)[C@@H]2CCCN2C(=O)C([C@@H](C)CC)OC(=O)[C@H](Cc2ccccc2)N(C)C(=O)[C@H](C(C)C)NC(=O)C1(C)C (stereo partly drawn) | 0 | 0 | - | 0 | 0 | 0 | - | - | -
CC1=CC2/C=C(\C)CCC(O)C(O)/C=C/C(=O)C23C(=O)NC(CC(C)C)C3C1C (stereo not drawn) | -64 | 92 | 0 | 93 | 108 | 99 | 98 | 99 | 102 | Mdm2 MdmX conf=103
COc1cc(OC)cc(C(=O)Nc2ccc(Br)cc2C(=O)c2ccccc2)c1 | 0 | 0 | 0 | 0 | 0 | 0 | - | - | -
C=CCN1CC[C@]23c4c5ccc(O)c4OC2[C@H](O)CC[C@@]3(O)[C@H]1C5 (stereo partly drawn) | 0 | 0 | 0 | 0 | 0 | 0 | - | - | -
CC(=O)OC(C)(C)/C=C/C(=O)C(C)(O)C1[C@H](O)C[C@@]2(C)C3CC=C4C(CC[C@@H](O)C4(C)C)[C@]3(CO)C(=O)C[C@]12C (stereo partly drawn) | -92 | 91 | 0 | 72 | 84 | 0 | 87 | 73 | 105
CCC(C)C12CN3CCN(CC(C)(C3)C1=O)C2 (stereo not drawn) | 0 | 0 | 0 | 0 | 0 | 0 | - | - | -
Clc1cnc(Oc2ccc(Oc3ncc(Cl)cc3Cl)cc2)c(Cl)c1 | 0 | 0 | 0 | 0 | 0 | 0 | - | - | -
COc1cc2c(c(OC)c1O)-c1ccc(OC)c(=O)cc1C(NC(=O)C(F)(F)F)CC2 (stereo not drawn) | 0 | 51 | 0 | 0 | 0 | 0 | - | - | - | CF NFkB conf=87
COc1ccccc1/C=C1\C(=O)NC(=S)N(c2ccccc2)C1=O | 0 | 0 | - | 0 | 0 | 0 | - | - | -
O=C1C=CC(=O)C2C1C1(Cl)C(Cl)=C(Cl)C2(Cl)C1(Cl)Cl (stereo not drawn) | 0 | 54 | 0 | 0 | 65 | 0 | - | - | - | CF NFkB conf=0
CC1=CC2OC3CC4OC(=O)C=CC=CC(C(C)O)OCC(O)C(C)CC(=O)OCC2(CC1O)C4(C)C31CO1 (stereo not drawn) | -52 | 86 | 84 | 76 | 96 | 93 | 98 | 73 | 105
CCc1nc2ccc(Br)cc2c(=O)n1-c1ccccc1C(F)(F)F | 0 | 0 | 0 | 0 | 0 | 0 | - | - | -
